Laboratory results reported in PubChem BioAssay.
Active and inactive are the calls of the source.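 The calls were made as follows: active = visual image review flags a hit and inhibition of aggregation exceeds 20%; inconclusive = visual hit but inhibition at or below 20%; inactive = no hit on visual image review.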

Assay: inhibitors of mutant huntingtin aggregation, primary screen, imaging, exon1htt(103Q)mCFP cells, high-content imaging (AID 483);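 also: compound exposure lasted 3 days before fixation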;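 as to nuclei count: percent of the per-plate median nuclei count of sample wells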
Conditions: exon1htt(103Q)mCFP cell line, aggregate imaging, at 2 µM; inhibition of aggregation: stronger effect = higher value; nuclei count: measured here: cell count, toxicity

| SMILES | nuclei count [%] | inhibition of aggregation |
| --- | --- | --- |
| c1ccc(N2CCN(Cc3ccnc4ccccc34)CC2)cc1 | 83.9 | 10.4% (inactive) |
| CCCCn1c(SCC(=O)N2CC(=O)Nc3ccccc32)nnc1-c1ccoc1C | 114 | 15.6% (inactive) |
| CC(Sc1nc(-c2ccccc2)cc(C(F)(F)F)n1)C(=O)N1CCC(C(N)=O)CC1 (stereo not drawn) | 97.1 | 8.9% (inactive) |
| CCOc1ccc(N2CC(C(=O)Nc3cccc(C)c3C)CC2=O)cc1 (stereo not drawn) | 85.4 | 12.5% (inactive) |
| CCC(=O)Nc1ccc(NC(=O)c2cccc(OC)c2)nc1 | 105 | -5.7% (inactive) |
| CCOC(=O)Cc1nnc2c(Nc3ccccc3F)nc3nonc3n12 | 119 | -25.8% (inactive) |
| Cc1cccc(N2CCN(C(=O)C3CCCN(S(=O)(=O)c4c(C)noc4C)C3)CC2)c1C (stereo not drawn) | 102 | -11.6% (inactive) |
| COc1ccc(N2CCN(Cc3nc(-c4ccc(Cl)cc4Cl)no3)CC2)cc1 | 106 | 4.9% (inactive) |
| Cc1cc(C(F)(F)F)nn1Cc1ccc(C(=O)NCc2ccco2)o1 | 106 | 2% (inactive) |
| C/C=C/c1ccc(OCCn2cncn2)c(OC)c1 | 132 | -27.6% (inactive) |
| Cc1cnc(C(=O)Nc2nnc(C(C)C)s2)cn1 | 107 | 10.8% (inactive) |
| Cc1nc2scc(-c3cccs3)c2c(=O)n1-n1cccc1 | 102 | 10.9% (inactive) |
| COc1ccc(-c2nc(CSCC(=O)N3CCN(c4cccc(C)c4)C(C)C3)c(C)o2)cc1OC (stereo not drawn) | 92.1 | 11.5% (inactive) |
| O=C(OCC(=O)c1ccccc1Br)c1ccccn1 | 98.4 | -3.7% (inactive) |
